Outcome and AC50 data for 22 compounds are collected here from PubChem BioAssay (EPA / NIEHS).

For test [1], the target named is human AKT serine/threonine Kinase 1 (AKT1), AKT1 (gene 207) (UniProt P31749). In words: NVS_ENZ_hAKT1: NovaScreen (NVS) Enzymatic Assay for human AKT serine/threonine Kinase 1 (AKT1) (AID 2283138). The gist of the method: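 Recombinant human AKT1 with a specific substrate, product separated by electrophoretic mobility shift, read after 1 h. Compounds at 25 uM in duplicate, then concentration-response up to 50 uM for hits; inhibition relative to DMSO.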
Chain of human AKT serine/threonine Kinase 1 (AKT1), AKT1 (gene 207) (P31749 whole entry, looked up): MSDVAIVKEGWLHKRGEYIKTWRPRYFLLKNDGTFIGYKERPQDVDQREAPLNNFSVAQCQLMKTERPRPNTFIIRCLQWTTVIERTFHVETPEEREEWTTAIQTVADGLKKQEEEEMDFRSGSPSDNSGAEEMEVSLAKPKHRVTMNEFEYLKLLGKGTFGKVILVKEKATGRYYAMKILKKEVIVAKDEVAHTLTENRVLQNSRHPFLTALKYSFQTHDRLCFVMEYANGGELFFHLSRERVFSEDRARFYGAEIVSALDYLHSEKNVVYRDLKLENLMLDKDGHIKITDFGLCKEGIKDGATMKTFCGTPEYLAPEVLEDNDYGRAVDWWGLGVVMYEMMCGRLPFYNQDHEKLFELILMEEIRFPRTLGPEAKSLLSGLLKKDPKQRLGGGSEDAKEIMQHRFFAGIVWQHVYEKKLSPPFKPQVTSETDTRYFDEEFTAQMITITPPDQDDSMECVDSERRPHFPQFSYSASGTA

The target in test [2] is human AKT serine/threonine Kinase 2 (AKT2), AKT2 (gene 208) (UniProt P31751). Kind of test: NVS_ENZ_hAKT2: NovaScreen (NVS) Enzymatic Assay for human AKT serine/threonine Kinase 2 (AKT2) (AID 2283141). An outline of the steps: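 Cell-free fluorescence/electrophoretic mobility shift readout of recombinant human AKT2 activity, 1 h after chemical dosing. Duplicate primary screen at 25 uM, then singleton concentration-response up to 50 uM; loss of signal versus DMSO baseline.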
Chain of human AKT serine/threonine Kinase 2 (AKT2), AKT2 (gene 208) (P31751 whole entry, looked up): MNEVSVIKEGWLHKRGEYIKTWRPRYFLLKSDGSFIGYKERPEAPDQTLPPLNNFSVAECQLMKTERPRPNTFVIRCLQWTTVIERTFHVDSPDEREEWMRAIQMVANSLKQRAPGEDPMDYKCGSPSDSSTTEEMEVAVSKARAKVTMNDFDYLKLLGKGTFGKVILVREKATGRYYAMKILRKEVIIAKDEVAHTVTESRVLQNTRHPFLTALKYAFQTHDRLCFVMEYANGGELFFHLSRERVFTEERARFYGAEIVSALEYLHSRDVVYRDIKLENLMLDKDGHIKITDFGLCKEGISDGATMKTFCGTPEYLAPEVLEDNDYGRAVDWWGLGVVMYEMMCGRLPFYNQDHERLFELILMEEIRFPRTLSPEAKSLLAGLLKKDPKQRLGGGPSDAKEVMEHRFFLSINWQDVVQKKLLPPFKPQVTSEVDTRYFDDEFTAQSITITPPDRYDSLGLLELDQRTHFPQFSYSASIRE

Another test deals with CDK2 (gene 1017) (UniProt P24941). Kind of test: NVS_ENZ_hCDK2: NovaScreen (NVS) Enzymatic Assay for human Cyclin-Cependent Kinase 2 (CDK2) (AID 2283144). An outline of the steps: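 Cell-free recombinant human CDK2 with fluorescent substrate, product separated by electrophoretic mobility shift; 1 hr read. Primary screen at 25 uM in duplicate, actives retested in concentration-response up to 50 uM; loss of signal versus DMSO.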

Test [3] has as its target human FYN Proto-Oncogene, Src family Tyrosine Kinase (Fyn), FYN (gene 2534) (UniProt P06241). Kind of test: NVS_ENZ_hFyn: NovaScreen (NVS) Enzymatic Assay for human FYN Proto-Oncogene, Src family Tyrosine Kinase (Fyn) (AID 2283161). An outline of the steps:
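Recombinant enzyme with fluorescent substrate, product separated by electrophoretic mobility shift; read 1 h after dosing. Duplicate 25 uM single-point screen, actives retested in concentration series; loss of signal vs DMSO.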

The target of test [4] is human Esterase Plasma (ES), BCHE (gene 590) (UniProt P06276). Kind of test: NVS_ENZ_hES: NovaScreen (NVS) Enzymatic Assay for human Esterase Plasma (ES) (AID 2283157). An outline of the steps:
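Chemicals were added to plasma-extracted human enzyme in a cell-free format, and activity was read colorimetrically after 0.25 hour. Activity loss was referenced to DMSO; concentration-response top dose was 50 uM.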

Another test addresses Caspase-3 (Homo sapiens) (UniProt P42574). Kind of test: NVS_ENZ_hCASP3: NovaScreen (NVS) Enzymatic Assay for human Caspase 3 (CASP3) (AID 2283139). The gist of the method:
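Recombinant human caspase-3 from E. coli with a fluorogenic substrate, read by fluorescence 1 h after dosing. Primary screen in duplicate at 25 uM. Actives (for example ≥30% inhibition) rerun as concentration-response up to 50 uM.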

Test [5] deals with Histone deacetylase 3 (Homo sapiens) (UniProt O15379). Kind of test: NVS_ENZ_hHDAC3: NovaScreen (NVS) Enzymatic Assay for human Histone Deacetylase 3 (HDAC3) (AID 2283163). An outline of the steps: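 Recombinant human HDAC3 with fluorescent substrate, 1 h after dosing; product separated from substrate by electrophoretic mobility shift and read by fluorescence. Primary screen at 25 uM in duplicate; actives (e.g. ≥30% inhibition) retested in concentration-response up to 50 uM.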

The target of test [6] is human Caspase 8 (CASP8), CASP8 (gene 841) (UniProt Q14790). In words: NVS_ENZ_hCASP8: NovaScreen (NVS) Enzymatic Assay for human Caspase 8 (CASP8) (AID 2283146). An outline of the steps:
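E. coli-expressed enzyme was used in a cell-free fluorogenic substrate assay read 1 h after dosing. Loss of signal was scored relative to DMSO, and the primary screen was run in duplicate at 25 uM.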

In test [7] the target is human Elastase, ELANE (gene 1991) (UniProt P08246). Kind of test: NVS_ENZ_hElastase: NovaScreen (NVS) Enzymatic Assay for human Elastase (AID 2283153). The gist of the method:
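Cell-free elastase from human neutrophils, 1.5 h after dosing, activity read by absorbance. Primary screen in duplicate at 25 uM; hits (e.g., 30% inhibition) rerun in singleton concentration-response up to 50 uM, fitted versus DMSO.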

Test [8] deals with human CYP2C9, CYP2C9 (gene 1559) (UniProt P11712). Kind of test: NVS_ADME_hCYP2C9: NovaScreen (NVS) CYP450-related Enzyme Activity (ADME) Assay for human CYP2C9 (AID 2283108). An outline of the steps:
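Fluorescence readout of CYP2C9 activity (SF9-expressed human enzyme) at 0.75 h. The primary screen used 10 uM in duplicate, with concentration-response follow-up for actives; acetonitrile was the negative control.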

The target in test [9] is human Caspase 4 (CASP4), CASP4 (gene 837) (UniProt P49662). In words: NVS_ENZ_hCASP4: NovaScreen (NVS) Enzymatic Assay for human Caspase 4 (CASP4) (AID 2283143). The gist of the method:
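The cell-free assay used E. coli-expressed enzyme with a fluorogenic substrate, read 2 h after dosing. Signal loss was scored versus DMSO. Screening was in duplicate at 25 uM, then singleton concentration-response up to 50 uM.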

Test [10] has as its target human Dual Specificity Protein Phosphatase 3 (DUSP3), DUSP3 (gene 1845) (UniProt P51452). In words: NVS_ENZ_hDUSP3: NovaScreen (NVS) Enzymatic Assay for human Dual Specificity Protein Phosphatase 3 (DUSP3) (AID 2283152). The gist of the method: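 Cell-free assay with recombinant human DUSP3 and fluorogenic substrate, read by fluorescence intensity. Primary screen ran duplicate at 25 uM; actives followed up in concentration series; loss of signal versus DMSO scored.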

The target of test [11] is human Ephrin type-A Receptor 1 (EphA1), EPHA1 (gene 2041) (UniProt P21709). In words: NVS_ENZ_hEphA1: NovaScreen (NVS) Enzymatic Assay for human Ephrin type-A Receptor 1 (EphA1) (AID 2283158).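 Further: activity is signal loss versus DMSO meaning EphA1 kinase inhibition.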 The gist of the method: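 Cell-free kinase activity with recombinant protein, 1 hour after dosing; product separated by electrophoretic mobility shift, fluorescence read. Primary screen at 25 uM in duplicate; hits run as concentration-response up to 50 uM, relative to DMSO.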
Chain of human Ephrin type-A Receptor 1 (EphA1), EPHA1 (gene 2041) (P21709 whole entry, looked up): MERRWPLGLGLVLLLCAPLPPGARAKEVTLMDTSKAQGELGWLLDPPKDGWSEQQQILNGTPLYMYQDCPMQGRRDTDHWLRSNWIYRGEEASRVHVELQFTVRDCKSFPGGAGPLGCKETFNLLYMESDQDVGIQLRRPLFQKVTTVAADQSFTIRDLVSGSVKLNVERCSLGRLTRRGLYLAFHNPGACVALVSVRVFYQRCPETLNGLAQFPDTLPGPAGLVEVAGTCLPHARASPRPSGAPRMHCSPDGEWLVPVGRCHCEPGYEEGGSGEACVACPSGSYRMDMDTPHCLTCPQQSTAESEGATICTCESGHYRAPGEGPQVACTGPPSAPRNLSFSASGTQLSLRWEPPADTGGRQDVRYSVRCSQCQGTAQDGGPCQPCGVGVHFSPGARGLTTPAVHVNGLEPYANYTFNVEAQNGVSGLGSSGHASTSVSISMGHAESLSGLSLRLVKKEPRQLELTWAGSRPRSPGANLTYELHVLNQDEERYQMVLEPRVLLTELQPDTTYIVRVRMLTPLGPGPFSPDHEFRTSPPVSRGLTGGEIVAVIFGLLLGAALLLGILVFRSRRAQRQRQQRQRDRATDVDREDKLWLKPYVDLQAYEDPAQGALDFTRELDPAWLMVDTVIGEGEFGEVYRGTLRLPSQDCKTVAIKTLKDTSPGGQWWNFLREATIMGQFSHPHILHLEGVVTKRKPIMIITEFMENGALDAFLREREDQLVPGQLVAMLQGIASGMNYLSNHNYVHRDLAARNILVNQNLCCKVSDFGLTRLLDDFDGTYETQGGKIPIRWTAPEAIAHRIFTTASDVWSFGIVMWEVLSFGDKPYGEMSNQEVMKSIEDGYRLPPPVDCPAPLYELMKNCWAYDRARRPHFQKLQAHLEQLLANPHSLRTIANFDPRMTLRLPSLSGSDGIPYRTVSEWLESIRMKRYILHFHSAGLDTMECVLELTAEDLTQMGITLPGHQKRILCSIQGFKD

Test [12] addresses human Acid Phosphatase 1 (ACP1), ACP1 (gene 52) (UniProt P24666). Kind of test: NVS_ENZ_hACP1: NovaScreen (NVS) Enzymatic Assay for human Acid Phosphatase 1 (ACP1) (AID 2283136). An outline of the steps:
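Recombinant enzyme expressed in Sf9 cells, tested cell-free; activity read by fluorescence with electrophoretic mobility shift separation of substrate and product, 1.5 h after dosing. Primary screen in duplicate at 25 uM, actives then run in concentration series; loss of signal versus DMSO.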

In test [13] the target is human Colony Stimulating Factor 1 Receptor (CSF1R), CSF1R (gene 1436) (UniProt P07333). In words: NVS_ENZ_hCSF1R: NovaScreen (NVS) Enzymatic Assay for human Colony Stimulating Factor 1 Receptor (CSF1R) (AID 2283150). An outline of the steps: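 Cell-free recombinant human CSF1R kinase with fluorescent substrate, product separated by electrophoretic mobility shift; read 1 h after dosing. Primary screen at 25 uM in duplicate, actives then in concentration-response up to 50 uM, relative to DMSO.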

Test [14] deals with human Janus Kinase 2 (Jak2), JAK2 (gene 3717) (UniProt O60674). Kind of test: NVS_ENZ_hJak2: NovaScreen (NVS) Enzymatic Assay for human Janus Kinase 2 (Jak2) (AID 2283169). The gist of the method: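 Cell-free recombinant human JAK2 enzyme activity assay, fluorescence/electrophoretic mobility shift read 1 h after dosing. Screened in duplicate at 25 uM, then concentration-response up to 50 uM; activity as signal loss relative to DMSO.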
Chain of human Janus Kinase 2 (Jak2), JAK2 (gene 3717) (O60674 whole entry, looked up): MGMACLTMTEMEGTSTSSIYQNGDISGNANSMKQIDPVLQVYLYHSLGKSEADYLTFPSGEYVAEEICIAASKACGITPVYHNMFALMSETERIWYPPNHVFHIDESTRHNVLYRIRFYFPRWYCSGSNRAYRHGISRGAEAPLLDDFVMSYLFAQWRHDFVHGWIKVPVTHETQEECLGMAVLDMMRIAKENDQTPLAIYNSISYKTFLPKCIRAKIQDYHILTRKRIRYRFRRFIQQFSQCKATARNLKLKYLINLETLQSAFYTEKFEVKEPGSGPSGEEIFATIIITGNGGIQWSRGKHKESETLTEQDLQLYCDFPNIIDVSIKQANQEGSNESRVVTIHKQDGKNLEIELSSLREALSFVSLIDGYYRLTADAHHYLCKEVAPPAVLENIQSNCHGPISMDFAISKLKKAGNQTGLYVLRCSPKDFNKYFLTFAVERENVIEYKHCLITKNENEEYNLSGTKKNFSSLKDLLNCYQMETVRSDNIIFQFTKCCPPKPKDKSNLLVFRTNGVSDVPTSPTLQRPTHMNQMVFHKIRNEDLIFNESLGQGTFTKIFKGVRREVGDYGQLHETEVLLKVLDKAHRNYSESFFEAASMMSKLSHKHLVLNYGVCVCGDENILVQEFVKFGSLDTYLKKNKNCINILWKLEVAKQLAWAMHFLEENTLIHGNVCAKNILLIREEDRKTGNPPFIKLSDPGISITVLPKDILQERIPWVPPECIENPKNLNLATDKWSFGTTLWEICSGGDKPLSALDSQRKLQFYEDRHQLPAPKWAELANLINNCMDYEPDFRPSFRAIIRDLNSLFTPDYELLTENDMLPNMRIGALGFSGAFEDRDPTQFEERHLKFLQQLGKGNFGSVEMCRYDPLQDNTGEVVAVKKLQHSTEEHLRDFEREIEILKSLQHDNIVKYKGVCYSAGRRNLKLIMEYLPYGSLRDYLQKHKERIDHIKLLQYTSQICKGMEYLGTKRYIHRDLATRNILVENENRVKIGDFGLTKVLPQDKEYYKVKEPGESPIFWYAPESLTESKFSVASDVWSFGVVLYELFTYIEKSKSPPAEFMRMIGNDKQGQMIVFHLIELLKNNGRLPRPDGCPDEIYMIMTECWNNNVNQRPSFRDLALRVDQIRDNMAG

The target in test [15] is human Insulin Receptor (InsR), INSR (gene 3643) (UniProt P06213). In words: NVS_ENZ_hInsR: NovaScreen (NVS) Enzymatic Assay for human Insulin Receptor (InsR) (AID 2283168). An outline of the steps:
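Fluorescent substrate phosphorylation by recombinant kinase, product resolved by electrophoretic mobility shift, read 1 h after dosing. Screened in duplicate at 25 uM; hits (e.g., 30% inhibition) run in concentration-response to 50 uM; DMSO as baseline.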

For test [16], the target named is Cytochrome P450 3A4 (Homo sapiens) (UniProt P08684). In words: NVS_ADME_hCYP3A4: NovaScreen (NVS) CYP450-related Enzyme Activity (ADME) Assay for human CYP3A4 (AID 2283110). The gist of the method: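 Compounds were first screened in duplicate at 10 uM against recombinant CYP3A4 produced in insect cells, then actives were run in concentration series. Enzyme activity was measured by fluorescence after 0.33 hour, with acetonitrile as baseline.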

SMILES strings stand for the structures. Inconclusive results are not listed. The source made the active and inactive calls. How the source made its calls: active means hit-call score of the fitted dose curve at least 0.9, where 1 is the maximum; inconclusive means response in the unintended direction; inactive means score below 0.9.

Chain of human Esterase Plasma (ES), BCHE (gene 590) (P06276 whole entry, looked up): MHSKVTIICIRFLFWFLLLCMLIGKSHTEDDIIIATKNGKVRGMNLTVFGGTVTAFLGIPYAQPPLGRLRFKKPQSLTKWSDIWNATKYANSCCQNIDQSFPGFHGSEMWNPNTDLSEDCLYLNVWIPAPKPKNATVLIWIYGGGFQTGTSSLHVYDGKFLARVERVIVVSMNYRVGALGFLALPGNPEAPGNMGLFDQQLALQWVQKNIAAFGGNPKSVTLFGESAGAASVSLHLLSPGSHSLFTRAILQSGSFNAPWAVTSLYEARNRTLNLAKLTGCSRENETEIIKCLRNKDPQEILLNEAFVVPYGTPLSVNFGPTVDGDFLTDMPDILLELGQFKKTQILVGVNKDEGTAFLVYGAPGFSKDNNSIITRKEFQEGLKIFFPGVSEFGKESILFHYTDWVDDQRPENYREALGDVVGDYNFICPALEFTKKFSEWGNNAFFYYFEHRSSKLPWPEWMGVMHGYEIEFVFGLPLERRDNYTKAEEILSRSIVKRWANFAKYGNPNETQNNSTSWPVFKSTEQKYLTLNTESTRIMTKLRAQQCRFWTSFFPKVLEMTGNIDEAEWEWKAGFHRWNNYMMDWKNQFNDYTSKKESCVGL
Chain of human Elastase, ELANE (gene 1991) (P08246 whole entry, looked up): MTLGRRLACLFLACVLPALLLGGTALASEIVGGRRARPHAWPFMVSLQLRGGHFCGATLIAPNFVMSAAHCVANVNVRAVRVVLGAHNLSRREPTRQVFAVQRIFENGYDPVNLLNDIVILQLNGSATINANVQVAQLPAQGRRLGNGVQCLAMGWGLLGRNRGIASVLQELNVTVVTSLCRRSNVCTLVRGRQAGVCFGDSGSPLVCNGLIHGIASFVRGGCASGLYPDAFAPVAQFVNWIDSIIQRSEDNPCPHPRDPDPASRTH
Chain of human Caspase 8 (CASP8), CASP8 (gene 841) (Q14790 whole entry, looked up): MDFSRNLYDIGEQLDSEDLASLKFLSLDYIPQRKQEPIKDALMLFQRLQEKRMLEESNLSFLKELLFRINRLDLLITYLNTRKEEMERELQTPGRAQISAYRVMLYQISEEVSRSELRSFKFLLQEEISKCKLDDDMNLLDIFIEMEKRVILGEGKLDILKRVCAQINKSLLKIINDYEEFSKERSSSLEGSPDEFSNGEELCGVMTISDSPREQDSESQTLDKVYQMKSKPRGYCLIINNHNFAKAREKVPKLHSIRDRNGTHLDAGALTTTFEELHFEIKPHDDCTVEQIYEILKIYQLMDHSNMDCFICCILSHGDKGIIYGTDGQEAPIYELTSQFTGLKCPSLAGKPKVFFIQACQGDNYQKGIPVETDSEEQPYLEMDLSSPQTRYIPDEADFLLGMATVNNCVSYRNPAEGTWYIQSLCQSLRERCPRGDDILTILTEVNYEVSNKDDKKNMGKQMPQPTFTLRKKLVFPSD
Chain of human CYP2C9, CYP2C9 (gene 1559) (P11712 whole entry, looked up): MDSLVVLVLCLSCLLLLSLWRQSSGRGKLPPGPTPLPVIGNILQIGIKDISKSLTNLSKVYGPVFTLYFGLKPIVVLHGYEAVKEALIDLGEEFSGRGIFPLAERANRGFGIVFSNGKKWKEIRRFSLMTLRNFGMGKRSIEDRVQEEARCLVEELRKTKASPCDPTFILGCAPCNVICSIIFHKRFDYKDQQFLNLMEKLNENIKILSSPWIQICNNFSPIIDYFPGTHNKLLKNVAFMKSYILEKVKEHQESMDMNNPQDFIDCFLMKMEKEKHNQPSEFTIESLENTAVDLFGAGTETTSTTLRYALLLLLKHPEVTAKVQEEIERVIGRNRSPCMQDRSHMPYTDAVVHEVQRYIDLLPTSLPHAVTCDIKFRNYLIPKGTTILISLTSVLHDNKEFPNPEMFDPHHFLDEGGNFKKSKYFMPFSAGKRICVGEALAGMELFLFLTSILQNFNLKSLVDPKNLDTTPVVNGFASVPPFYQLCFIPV

Turning to `CCCC(CCC)C(=O)O`, the call (in test [1]; in [2]; with CDK2 (gene 1017); in test [3]) was inactive.
In the case of `CCCCOC(=O)c1ccccc1`, the call in test [4] was inactive.
As for `NC(=O)NN=Cc1ccc([N+](=O)[O-])o1`, the half-maximal activity concentration (AC50) (commonly the concentration at which the activity in the assay is half-maximal) with Caspase-3 (Homo sapiens) was 20.9 µM (active); in test [5], 1.26 µM (active).
As to `CC(C)CCCCCCOC(=O)C1CCCCC1C(=O)OCCCCCCC(C)C` (stereo not given), the compound was classed as inactive in [6] and in test [7].
Consider `CC(C)C(=O)Nc1ccc([N+](=O)[O-])c(C(F)(F)F)c1`, for which the compound was called inactive in test [8] and in test [9].
Consider `CCCCN1C(=O)[C@@H]([C@H](O)C2CCCCC2)NC(=O)C12CCN(Cc1ccc(Oc3ccc(C(=O)O)cc3)cc1)CC2`, for which, in test [10], the half-maximal activity concentration (AC50) is 14.8 µM (active).
For the compound `NNC(=O)c1ccncc1`, the compound was called inactive in test [1].
Turning to `CCCCCCCCN(C)C`, the compound was classed as inactive in [6], in test [4] and in [11].
`OCC(CO)(CO)CO`: the result in test [11] was inactive.
With `Cc1ncc([C@@H](CCCCCCc2ccc3c(n2)NCCC3)CC(=O)O)cn1`, the compound was called inactive in test [12], in test [1] and in test [13].
In the case of `c1ccc(C(O[C@@H]2CCCN(CCc3ccc4c(c3)OCO4)C2)c2ccccc2)cc1`, the half-maximal activity concentration (AC50) is 6.98 µM (active) in [8] and 7.95 µM (active) in [4].
Consider `O=C(O)c1ccc2c(c1)nc(C(=O)NC1CCN(C3CC3)CC1)n2Cc1cc(-c2ccc(Cl)s2)on1`, for which, in test [14], the result was inactive.
Take `Cc1ccc(S(=O)(=O)NC(=O)NN2CCCCCC2)cc1`: the outcome in test [2] was inactive.
In the case of `OC(Cn1cncn1)(Cn1cncn1)c1ccc(F)cc1F`, the compound was called inactive in test [8] and in [14].
As for `Cc1nc(-c2ccccn2)ncc1C(=O)Nn1cc(C)c2cc(F)ccc21`, the result in [12], in test [2], in [11] and in test [5] was inactive.
Regarding `CC[C@H](C)C(=O)O[C@H]1C[C@H](O)C=C2C=C[C@H](C)[C@H](CC[C@@H](O)C[C@@H](O)CC(=O)O)[C@H]21`, the compound was called inactive in [8] and in [6].
As for `CCn1nc(C)c2c1C(=O)NCC(c1ccc(O)cc1)=N2`, the compound was called inactive in test [7] and in test [4].
With `O=C(NO)C1(NS(=O)(=O)c2ccc(Oc3ccc(F)cc3)cc2)CCOCC1`, the call in test [11], in test [3] and in test [14] was inactive.
Turning to `O=S(=O)(O)c1ccc(N=Nc2c(O)ccc3cc(S(=O)(=O)O)ccc23)cc1`, in the test with Caspase-3 (Homo sapiens), the AC50 is 37.7 µM (active).
With `CCCOc1ccc(S(=O)(=O)N2CCN(CC)CC2)cc1-c1nc2c(CC)n(Cc3ccccn3)nc2c(=O)[nH]1`, the half-maximal activity concentration (AC50) in test [8] was 2.98 µM (active). The call in test [15] was inactive.
Take `COc1cc(C(C)C)c2c(c1)S(=O)(=O)N(COc1cc(=O)n3cccc(OCCN4CCCCC4)c3n1)C2=O`: the concentration at half-maximal activity (AC50) in test [16] was 900 nM (active); in test [7], 34.1 nM (active).
For the compound `OCCOCCOCCO`, the outcome in test [16], in test [2] and in test [11] was inactive.
